# Source: PubChem BioAssay (NCI)
# Values joined by “and” are separate entries in the source; they are usually repeats but may differ in a detail not shown here. Equal entries are not always repeated. This is part of a sample that, as a whole, favours compounds with a hit. Of some 79,000 tested, about 15% had one in any assay. Unmarked numbers belong to inactive results. Active and inactive are the calls of the source. Rule as the data show it: active = growth inhibition above about 70%; inactive = the rest.
# How the values were obtained:
# [1] = NCI Yeast Anticancer Drug Screen. Data for the rad50 strain (AID 155);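 also: 0% = growth of vehicle-only cultures of the same strain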; conditions: S. cerevisiae rad50 strain growth inhibition, active compounds read high; at 50.0 µM unless noted
# In short: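 Inhibition values express reduced yeast growth in compound-treated cultures relative to vehicle-treated controls.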
# [2] = NCI Yeast Anticancer Drug Screen. Data for the mec2-1 strain (AID 157); conditions: S. cerevisiae mec2-1 strain, active compounds read high; at 50.0 µM unless noted
# In short: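 Yeast mec2-1 mutant treated with compound. Readout: growth inhibition vs vehicle controls.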
# [3] = NCI Yeast Anticancer Drug Screen. Data for the sgs1 mgt1 strain (AID 161);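 also: 0% = growth of cultures given vehicle only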; conditions: S. cerevisiae sgs1 mgt1 strain, active compounds read high; at 50.0 µM unless noted
# In short: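 Read-out: growth inhibition vs vehicle controls. Cells: mutant yeast strain deficient in DNA damage repair.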
# [4] = NCI Yeast Anticancer Drug Screen. Data for the cln2 rad14 strain (AID 165);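 also: 0% = growth equal to vehicle treated cultures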; conditions: S. cerevisiae cln2 rad14 strain, active compounds read high; at 50.0 µM unless noted
# In short: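 cln2 rad14 yeast strain; compound exposure; growth inhibition read vs vehicle controls.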
# [5] = NCI Yeast Anticancer Drug Screen. Data for the bub3 strain (AID 167); conditions: S. cerevisiae bub3 mutant strain, active compounds read high; at 50.0 µM unless noted
# In short: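 Steps: expose the mutant yeast strain to compound; grow alongside vehicle-treated cultures; measure growth; express inhibition against the vehicle cultures.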
# [6] = NCI Yeast Anticancer Drug Screen. Data for the mlh1 rad18 strain (AID 175); conditions: S. cerevisiae mlh1 rad18 strain growth inhibition, active compounds read high; at 50.0 µM unless noted
# In short: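 Yeast w/ defined DNA-repair lesions; compound exposure; growth vs vehicle controls → % inhibition.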
SMILES,growth inhibition [1],growth inhibition [2],growth inhibition [3],growth inhibition [4],growth inhibition [5],growth inhibition [6]
CC12C=CC(=O)C(O)C1CC=CC2 (stereo unspecified),12.6%,14.3%,4.3%,6.05%,11.4%,8.95%
Cc1ccc2[nH]c(C(=O)O)cc2c1,31.1%,-6.8%,10.8%,10.3%,9%,28.1%
CC(C)CCCC(C)[C@H]1CCC2C3CC=C4C[C@@H](OC(=O)CC(CC(=O)[O-])C(=O)[O-])CC[C@]4(C)C3CC[C@@]21C.N.N.[Pt+4] (stereo partly specified),26.2%,13.1%,11.7%,4.2%,12.6%,0.35%
CCCC(=O)Nc1ccc(C2=NNC(=O)C3CC23)cc1 (stereo unspecified),31.2%,26.6%,33.5%,-20%,27.9%,36.5%
O=C(O)C1C2CCCC21 (stereo unspecified),-10.8%,30.2%,-4.75%,25.9%,2%,0.8%
COc1ccc(/C(=N/N)C(C)(C)C)cc1,5.8%,-2.8%,-7.95%,-15.8%,-1.6%,-1.9%
CN(/C(=C/C(=O)c1ccccc1)C(=O)c1ccccc1)/C(=C/C(=O)c1ccccc1)C(=O)c1ccccc1,-27.4%,3.2%,-0.95%,-5.25%,-4.5%,26.8%
CC1CC(=O)C(CC(=O)O)C1C(C(=O)C(=O)Nc1c(C#N)cccc1[N+](=O)[O-])[N+](=O)[O-] (stereo unspecified),-37.7%,-16.6%,-43%,15.8%,-43.8%,-36.8%
CC(C)/C(Cl)=N/OC(=O)Nc1ccc(F)c(Cl)c1,37.4%,35.3%,89.3% (active),-1.3%,60.8%,-36.8%
c1ccc(C2=NN(c3ccccc3)CC2)cc1,-8.3%,-3.15%,0.4%,9.25%,9.35%,2.05%
c1ccc(N=c2sc3ccccc3nc2Nc2ccccc2)cc1,5.65%,-37.8%,-34.4%,-64.8%,-23.3%,-48.9%
Cc1cccc(C)c1NC(=O)c1c(Cl)c(Cl)c(Cl)c(Cl)c1C(=O)O,-25.9%,11.8%,-15.7%,-20%,4.55%,-18.2%
Cc1noc(NS(=O)(=O)c2ccc(Nc3nc(CC(=O)Nc4ccccc4)cs3)cc2)c1C,18.4%,-19.1%,17.2%,12.7%,-17.1%,9.2%
COc1ccc(OC)c(N)c1,-4.3%,-8.4%,-7.55%,16.4%,3.6%,-22.9%
COc1cc2c(cc1C(C)c1ccc(Cl)cc1)OCO2 (stereo unspecified),12.8%,-1.55%,-1.6%,21%,20.2%,4.9%
Cc1[nH]c(=O)nc(N/N=C/c2ccc(Cl)cc2)c1C(=O)NC(C)(CO)CO,-30.6%,-14.6%,-43.5%,-10.4%,16.7%,-3.45%
Cc1cc(C2=NCC(C)(C)S2)ccc1O,15.2%,7.8%,8.9%,10.2%,25%,29.5%
CC1(C)C(=O)C=C(c2ccccc2)C1(O)c1ccccc1 (stereo unspecified),-9.45%,-29.9%,16.9%,5.35%,22.4%,-38.5%
CC1CCC(C(=O)O)(C(Br)C(=O)O)CC1 (stereo unspecified),-14.5%,-12.7%,-12.8%,-27.9%,-20.8%,-3.3%
CC1(C)N=C(N)N=C(N)N1CCCOc1ccc(N)cc1,33.2%,-4.65%,11.8%,5.2%,-3.55%,1.1%
CCOC(=O)C1=C(O)C(=O)C=C(O)C1=N,-12.2%,-2.6%,-11.6%,4.5%,-18.4%,9.65%

SMILES,growth inhibition [1],growth inhibition [2],growth inhibition [3],growth inhibition [4],growth inhibition [5],growth inhibition [6]
O=C(O)CC(c1ccccc1)C(CC(=O)O)c1ccccc1 (stereo unspecified),-3.8%,8.75%,17.6%,17.2%,5.95%,9.85%
O=c1[nH]c2[nH]c(=S)[nH]c(=O)c2[nH]1,6.3%,0.85%,-8.5%,-11.7%,-3.4%,-13.8%
Cc1ccc(C(=O)NNC(=O)c2ccc(C)cc2)cc1,-10.5%,-18.4%,-11.1%,2.8%,-10.9%,-5.15%
O=C(NC(NC(=O)c1ccccc1)c1ccccc1)c1ccccc1,2.1%,-9.2%,1.25%,-55.2%,8.55%,-0.9%
C/C=C/C(=O)Oc1ccc[nH]c1=O,-10.9%,13.1%,4.85%,-2.15%,11.8%,-4.25%
O=C(O)C1Cc2c([nH]c3ccccc23)CN1 (stereo unspecified),8.45%,-10.9%,11.6%,2.25%,24.1%,9.25%
CCCCCCCCCCCCCCCCCCS(=O)(=O)CC(O)CO (stereo unspecified),-4.45%,5.2%,-1.4%,2.4%,-11%,12.4%
OCCCNCc1ccccn1,7.25%,-13.7%,-20.4%,22.2%,-12.2%,-16.6%
CC(=O)Nc1c(C)cc([N+](=O)[O-])c2ccccc12,-0.7%,-2.45%,-14.9%,-9.45%,8.05%,-13.3%
COc1ccc(Cl)cc1N,-14.3% and 17.1%,-15.6% and -4%,-12.7% and -2.8%,8.35% and 22.1%,3.25% and -3.2%,-7.55% and 16.1%
CCC12CCCNC1c1c(n(C)c3ccccc13)C(C(=O)OC)C2 (stereo unspecified),36.9%,-2.9%,25%,25.6%,-9.05%,-20.7%
COc1ccccc1CN1CCCN(Cc2ccccc2OC)C1c1cccc(F)c1,0.75%,9.9%,0.65%,16.4%,6.65%,17.8%
CC[O-].CC[O-].CN(C)c1ccc([O-])cc1.CN(C)c1ccc([O-])cc1.[Ti+4],-29.9%,9.5%,2.2%,20.2%,-9.15%,-1.8%
CCc1nnc2c(C)c(C)nc(C)n12,21.2%,1.55%,-16%,-16.1%,17.2%,1.6%
COc1cc2c3c([nH]c2c(OC)c1OC)CCN(Cc1ccccc1)C3,-27.7%,-15.1%,-10.2%,6.1%,-0.7%,10.8%
Nc1nnc2nc(CC(=O)c3cccc([N+](=O)[O-])c3)/c(=C/C(=O)c3cccc([N+](=O)[O-])c3)n12,33.5%,18.7%,12.2%,7.45%,-4.8%,22.8%
Cc1c2ccncc2c(C)c2c1[nH]c1ccc(O)cc12,16.9%,14.2%,43.9%,23.6%,19.5%,58.9%
O=c1[nH]c(=O)n(C2OC(CO)C(O)C2O)c2ccccc12 (stereo unspecified),8.3%,-6.4%,-8%,-2%,-5.45%,3.8%
NC(C(=O)O)c1ccc(CBr)cc1 (stereo unspecified),9.5%,-12.3%,-10.2%,4.25%,-1.6%,-64.5%
Cc1cc([N+](=O)[O-])ccc1P(=O)(O)O,8.55%,7.6%,0%,-0.65%,-3.8%,-7.95%
